Some test systems named below: T-47D breast; BT-549 breast; MDA-MB-435 melanoma; SW-620 colon; MCF7 breast; HCT-116 colon; HCC-2998 colon; KM12 colon.
Assay in all cases: NCI-60 one-dose screen, 48 h (100 = growth as untreated, 0 = no growth, -100 = all killed)
Details in all cases: 10 µM unless noted

The structures appear in SMILES notation. The panel holds about 83,000 compounds, 20% with a hit somewhere; the sample as a whole holds those more often.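 Negative percent growth values reflect cell death: -40 means 40% of the cells present at the start died, and -100 means all died.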 A number with no mark means an inactive call. Calls of active or inactive are those of the source. Rule for the calls: active = growth percent below 10; inactive = the rest.

For the compound `CCOC(=O)/C(C#N)=C1/C(=O)Nc2ccccc21`, the growth in the assay on T-47D breast was 98.7%; with BT-549 breast it was 112%; in the assay on MDA-MB-435 melanoma, 119%; in the assay on SW-620 colon it was 109%; with MCF7 breast it was 103%; with HCT-116 colon, 98.4%. The growth with HCC-2998 colon was 109%; in the assay on KM12 colon, 112%.
Consider `CCO/C=N/C1=C(C#N)C(c2ccc(Cl)cc2)c2c(c3ccccc3n(C)c2=O)O1` (stereo not drawn), for which the growth in the assay with T-47D breast was 65.1%; in the assay on BT-549 breast, 81.4%; in the assay with MDA-MB-435 melanoma, 1.36% (active); in the assay with SW-620 colon it was 52.1%; in the assay with MCF7 breast it was 41.7%; in the assay with HCT-116 colon it was 66.5%. Besides, the growth is 84.5% in the assay on HCC-2998 colon and 69.1% with KM12 colon.
With `COc1ccc(-c2ccc(-c3ccc(-c4ccc(C(=N)N)cc4)s3)s2)cc1OC`, the growth was 28.5% with T-47D breast; 98.3% in the assay on BT-549 breast; 88.2% with MDA-MB-435 melanoma; -40.8% (active) with SW-620 colon; -19.8% (active) in the assay with MCF7 breast; 27.5% in the assay on HCT-116 colon. For the same compound, the growth with HCC-2998 colon was -68.6% (active); in the assay on KM12 colon, -42.5% (active).
As to `O=C(Nc1ccc2c(c1)OCO2)C(=O)c1c[nH]c2cc(F)ccc12`, the growth with T-47D breast was 46.7%; with BT-549 breast it was 70.3%; with MDA-MB-435 melanoma, 34.7%; in the assay with SW-620 colon it was 34.3%; in the assay on MCF7 breast it was 57.7%; in the assay on HCT-116 colon, 56.7%. Besides, the values for the growth in the assay with HCC-2998 colon and in the assay on KM12 colon were 25.3% and 27.1%, respectively.
For `COc1ccc(C2CC(c3ccc(OC)cc3OC)=NN2c2ccc(S(N)(=O)=O)cc2)cc1` (stereo not drawn), the growth in the assay on T-47D breast is 63.9%; with BT-549 breast, 76.7%; in the assay with MDA-MB-435 melanoma, 103%; with SW-620 colon it was 101%; with MCF7 breast, 86%; in the assay with HCT-116 colon it was 62.8%. Also, the growth with HCC-2998 colon was 121%; in the assay on KM12 colon it was 86.4%.
As to `O=[N+]([O-])c1ccc(-c2cn(-c3ccccc3)c(-c3ccccc3)n2)cc1`, the growth with T-47D breast was 65.9%; in the assay on BT-549 breast it was 96%; with MDA-MB-435 melanoma, 100%; in the assay with SW-620 colon, 95%; in the assay with MCF7 breast, 74.4%; in the assay with HCT-116 colon it was 87.1%. Moreover, the growth was 104% in the assay on HCC-2998 colon and 94.4% with KM12 colon.
In the case of `Cc1ccc(S(=O)(=O)C2=C3C(=C(c4ccccc4)c4ccccc43)CN(S(=O)(=O)c3ccc(C)cc3)C2)cc1`, the growth in the assay on T-47D breast is 12%; with BT-549 breast, -1.45% (active); in the assay on MDA-MB-435 melanoma it was 74.2%; in the assay with SW-620 colon, -17.7% (active); in the assay on MCF7 breast, 37.6%; in the assay with HCT-116 colon, 8.4% (active). Also, the growth with HCC-2998 colon is 88.9%; in the assay with KM12 colon, 64.1%.
Regarding `O=C(Nc1ccncc1)C(=O)c1cn(S(=O)(=O)c2ccc(Oc3ccccc3)cc2)c2ccccc12`, the growth was 66.4% with T-47D breast; 94.9% with BT-549 breast; 94.1% with MDA-MB-435 melanoma; 94.2% in the assay with SW-620 colon; 94.3% in the assay on MCF7 breast; 87.9% in the assay with HCT-116 colon. The growth was 81.5% in the assay with HCC-2998 colon and 99.1% with KM12 colon.
Take `O=c1[nH]c(Nc2ccc(S(=O)(=O)O)cc2)nc2nc(Nc3ccc(NC(=S)Nc4ccccc4)cc3)nc(-c3ccc(O)cc3O)c12`: the growth in the assay on T-47D breast was 90.7%; in the assay with BT-549 breast it was 152%; in the assay on MDA-MB-435 melanoma, 111%; in the assay on SW-620 colon, 107%; in the assay with MCF7 breast, 107%; in the assay with HCT-116 colon it was 109%. Further, the growth is 112% in the assay with HCC-2998 colon and 95.2% in the assay with KM12 colon.
In the case of `CCc1ccc(-c2ccc(=O)n(-c3ccc(S(N)(=O)=O)cc3)n2)cc1`, the growth in the assay on T-47D breast is 33.4%; in the assay with BT-549 breast it was 7.69% (active); in the assay on MDA-MB-435 melanoma it was -17.8% (active); with SW-620 colon, 7.19% (active); in the assay with MCF7 breast, 30.2%; with HCT-116 colon it was 16.8%. For the same compound, the growth is 53.9% with HCC-2998 colon and 13.6% with KM12 colon.
In the case of `CC(=O)Oc1csc(N(C(C)=O)c2cccc(C(F)(F)F)c2)n1`, the growth in the assay on T-47D breast was 87.7%; in the assay with BT-549 breast, -89.8% (active); with MDA-MB-435 melanoma, 98.1%; in the assay with SW-620 colon, 98.7%; in the assay with MCF7 breast it was 90.8%; in the assay on HCT-116 colon, 86.6%. Moreover, the growth in the assay on HCC-2998 colon is 108%; in the assay on KM12 colon, 99.3%.
As for `COc1ccc(CNCCCN2C(=O)c3ccc4c5c(ccc(c35)C2=O)C(=O)N(CCCNCCCCNCCCN)C4=O)c(OC)c1OC`, the growth with T-47D breast is -44.4% (active); with BT-549 breast it was 60.4%; in the assay on MDA-MB-435 melanoma, -39.1% (active); in the assay with SW-620 colon, 10.8%; with MCF7 breast, -19.7% (active); with HCT-116 colon, 6.94% (active). In addition, the results for the growth in the assay on HCC-2998 colon and with KM12 colon were -3.52% (active) and 21.2%, respectively.
Consider `COc1cc(/C(C#N)=C/c2ccc3c(c2OC)OCO3)cc2c1OCO2`, for which the growth in the assay with T-47D breast is 52.7%; in the assay on BT-549 breast, 71.7%; in the assay with MDA-MB-435 melanoma, -39.4% (active); in the assay on SW-620 colon, 19.8%; in the assay with MCF7 breast, 21.4%; with HCT-116 colon it was 16.7%. Further, the values for the growth in the assay with HCC-2998 colon and in the assay on KM12 colon were 12.8% and 17.4%, respectively.
In the case of `Cc1ccc(S(=O)(=O)/C(=C\c2ccc(Cl)cc2)C(=O)c2ccccc2)cc1`, the growth with T-47D breast was 95.3%; in the assay on BT-549 breast, 102%; with MDA-MB-435 melanoma it was 88.7%; in the assay with SW-620 colon, 106%; with MCF7 breast it was 82.3%; in the assay on HCT-116 colon, 106%. In addition, the growth in the assay on HCC-2998 colon is 107%; in the assay with KM12 colon it was 111%.
On to `CCCCCCCCCCCCNC(=O)[C@H]1CSC(c2cc3ccccc3s2)N1` (stereo partly drawn), for which the growth in the assay on T-47D breast was 52.5%; in the assay with BT-549 breast, -60.1% (active); in the assay on MDA-MB-435 melanoma, -94.6% (active); with SW-620 colon, 3.61% (active); with MCF7 breast, 42.4%; with HCT-116 colon, -80% (active). Moreover, the growth is 61.4% with HCC-2998 colon and -50.7% (active) with KM12 colon.
`N[C@@H]1CCN(C(=O)c2cc3cc(Cl)c(F)c(F)c3[nH]2)C1`: the growth in the assay on T-47D breast was 82.2%; in the assay with BT-549 breast, 1.7% (active); in the assay with MDA-MB-435 melanoma, 97.3%; in the assay with SW-620 colon it was 96.6%; in the assay with MCF7 breast, 94.5%; in the assay on HCT-116 colon, 92.8%. For the same compound, the results for the growth in the assay on HCC-2998 colon and in the assay on KM12 colon were 96.1% and 98.8%, respectively.

Source of the values: PubChem BioAssay (NCI).
